Assay [1] addresses Galactokinase (Homo sapiens) (UniProt P51570). The experiment in a line: qHTS Validation Assay for Inhibitors of Human Galactokinase (GALK) (AID 493189). Further: 0% is about no effect. The gist of the method:
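Enzyme activity is inferred from ATP consumption: human GALK phosphorylates galactose (100 uM) using 35 uM ATP for 1 h at room temperature, and luciferase-based Kinase-Glo Plus reports unconsumed ATP.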

Assay [2] is described as follows: Validation screen for small molecules that induce DNA re-replication in SW480 colon adenocarcinoma cells (AID 504364). Further: 0% is about no effect. The gist of the method:
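SW480 cells seeded at 250 per well were exposed to compound or DMSO for 48 hr at 37 C, 5% CO2, then stained with Hoechst for 40 min. DNA content per nucleus was imaged (405 nm ex, 500-530 nm em).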

The target of assay [3] is Peptidyl-prolyl cis-trans isomerase NIMA-interacting 1 (Homo sapiens) (UniProt Q13526). As to the kind of experiment: qHTS Validation Assay to Find Inhibitors of Pin1 (AID 504536; active means well fitted inhibition curve with a large enough effect in the polarisation, with a control signal flat, not every such curve was filed as active; the % refers to the polarisation;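 further: 0% = full Pin1 enzyme wells and -100% = no-enzyme wells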). The gist of the method: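 Fluorescence polarization competition: compounds (titration) displace HiFluor-488-labeled Pin1-1b peptide from Pin1 (0.3 uM final) in pH 7.5 HEPES buffer with DTT, 10 min at room temperature; %Activity normalized to no-enzyme wells, curves fitted.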
(In qHTS, concentration-response curves come from the screen itself.)

The target in assay [4] is Phosphoglycerate kinase, glycosomal (Trypanosoma brucei brucei) (UniProt P07378). As to the kind of experiment: qHTS Validation Assay to Find Inhibitors of Phosphoglycerate Kinase (AID 504547).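 Further: control wells lack PGK and mark full inhibition.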 The gist of the method:
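PGK activity was coupled to GAPDH (100nM final), which generates the unstable substrate 1,3-bisphosphoglycerate in-well. Reactions ran 60 minutes at room temperature in 100mM TEA pH 7.6, 5mM MgCl2, 0.01% Tween-20, then Kinase-Glo Plus luminescence was read.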

The target of assay [5] is phosphoglycerate mutase (Leishmania major) (UniProt Q4Q090). The experiment in a line: qHTS Validation Assay to Find Inhibitors of Phosphoglycerate Mutase (AID 504548). Further: series mostly up to about 58 µM; on the % scale 0 is the no-effect control and ±100 the full control effect. The gist of the method:
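Luminescent end-point read-out via Kinase-GloPlus after a 10-minute development. Reaction: 1.25nM Leishmania major PGAM with substrate and compound, 45 minutes at room temperature in TEA buffer (pH 7.6) with MgCl2 and Tween-20.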

The target in assay [6] is Ubiquitin carboxyl-terminal hydrolase 1 (Homo sapiens) (UniProt O94782). As to the kind of experiment: Inhibitors of USP1/UAF1: Pilot qHTS (AID 504865). Further: nearly all actives have a fitted effect of over 35% in size. Further: potency means the concentration at half of the fitted maximal effect. The gist of the method:
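Enzyme-free wells gave the negative control, while test wells held 1nM USP1/UAF1 preincubated with compound for 15 min at room temperature. Ub-Rho at 150nM final started the reaction, and fluorescence at 480/540 nm was recorded kinetically.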

Assay [7] in a line: qHTS for Inhibitors of ATXN expression: Validation (AID 588378). Further: nearly all actives have a fitted effect of over 75% in size. Further: potency means the concentration at half of the fitted maximal effect. The gist of the method:
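After a 2 h attachment and 24 h compound incubation, HEK293-ATXN2-FFLuc wells are read for fluorescence at 405 nm excitation/525 nm emission as a viability measure, then for Bright-Glo luminescence reflecting ATXN2 expression.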

The nature of assay [8]: qHTS for Inhibitors of ATXN expression: Validation of Cytotoxic Assay (AID 588349). Further: on the % scale 0 is the no-effect control and ±100 the full control effect. The gist of the method: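 HEK293 cells were dosed with titrated compounds for 72 hr at 37 degrees C. Viability was read by CellTiter Glo luminescence, with intracellular ATP as the marker of cell survival.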
In assay [9] the target is DNA dC->dU-editing enzyme APOBEC-3G (Homo sapiens) (UniProt Q9HC16). The experiment in a line: qHTS for inhibitors of Vif-A3G interactions: Validation (AID 588379). Further: 0% is about no effect. The gist of the method:
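HeLa cells stably expressing Vif and A3G-eYFP, 700 cells/well, incubated overnight at 37 deg C, then exposed to compound overnight at 37 deg C. Inhibition of Vif-mediated degradation read as increased yellow fluorescence (Ex 488/Em 500-530) by laser-scanning cytometry.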

The target in assay [10] is Glucocorticoid receptor (Homo sapiens) (UniProt P04150). The experiment in a line: qHTS assay for small molecule agonists of glucocorticoid receptor signaling (AID 588532; active means well fitted curve in the direction sought with a large enough effect in the signal ratio, with a control signal flat; the % refers to the signal ratio;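 further: 100% = dexamethasone at 0.1 µM and 0% = DMSO only wells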). The note with it: HeLa MMTV-bla, beta-lactamase ratio, agonist, 18 h; stronger effect = higher value; percent of dexamethasone control, DMSO zero. The gist of the method:
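MMTV-bla HeLa beta-lactamase reporter cells in 1% charcoal/dextran FBS medium, compounds up to 92 uM for 18 h at 37 C, CCF4 readout; normalized to 0.1 uM dexamethasone (100%), EC50 and efficacy from Hill fits.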

Assay [11] has the same target. The experiment in a line: qHTS assay for small molecule antagonists of glucocorticoid receptor signaling (AID 588533; active means well fitted inhibition curve with a large enough effect in the signal ratio, with a control signal flat, not every such curve was filed as active; the % refers to the signal ratio;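 further: cells stimulated with 2 nM dexamethasone as agonist; on the % scale 0 is the no-effect control and ±100 the full control effect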). The gist of the method: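 Antagonist-mode qHTS: compound titrations added to GRE-bla HeLa cells, then dexamethasone 2 nM final; 18 h, 37 C. CCF4 FRET fluorescence normalized to dexamethasone and DMSO; IC50 from Hill fit.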
Assay [12] can be described thus: qHTS assay for small molecule antagonists of peroxisome proliferator-activated receptor delta signaling (AID 588535; active means well fitted inhibition curve with a large enough effect in the signal ratio, with a control signal flat, not every such curve was filed as active; the % refers to the signal ratio;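 on max response: cells co-treated with a PPAR-delta agonist as stimulator during compound exposure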). The note with it: HEK293T PPARd-UAS-bla, beta-lactamase FRET ratio, 18 h; 460 nm channel. The gist of the method:
(§1)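 Cells were seeded at 4000 per well in assay medium containing 2% charcoal/dextran FBS and held 5 hrs at 37 C. Compounds were then added for 18 hrs. CCF4 substrate was applied for 2 hrs at room temperature before fluorescence reading.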

Assay [13] has as its target Peroxisome proliferator-activated receptor delta (Homo sapiens) (UniProt Q03181). The description is as above. The gist of the method:
as §1

Assay [14] concerns the target Peroxisome proliferator-activated receptor gamma (Homo sapiens) (UniProt P37231). As to the kind of experiment: qHTS assay for small molecule antagonists of peroxisome proliferator-activated receptor gamma signaling (AID 588537; active means well fitted inhibition curve with a large enough effect in the signal ratio, with a control signal flat, not every such curve was filed as active; the % refers to the signal ratio;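 further: reporter cells co-stimulated with 50 nM rosiglitazone agonist during compound treatment; % of control where 0% means no effect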). The gist of the method: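 Step one: plate 3000 HEK293 UAS-bla cells per well in medium with 1% stripped serum and hold 6-6.5 h at 37 C. Step two: add compound and 50 nM agonist for 16 h. Step three: CCF4 loading, fluorescence read.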

Several values for one entry are separate records, joined by “and”; a condition that tells them apart may be missing. Equal entries are not always repeated. Inconclusive results are not listed. Activity calls are given as the source filed them. Unless noted, the call rests on the fitted dose curve; in most records, active means well fitted curve in the direction sought with a large enough effect; inconclusive means small, poorly fitted or top-dose-only effect, or another doubt; inactive means no such curve, though single readings can be large; an effect the other way counts as inactive or inconclusive.

The record followed here is PubChem BioAssay (NCATS).

Chain of phosphoglycerate mutase (Leishmania major) (Q4Q090 1-553): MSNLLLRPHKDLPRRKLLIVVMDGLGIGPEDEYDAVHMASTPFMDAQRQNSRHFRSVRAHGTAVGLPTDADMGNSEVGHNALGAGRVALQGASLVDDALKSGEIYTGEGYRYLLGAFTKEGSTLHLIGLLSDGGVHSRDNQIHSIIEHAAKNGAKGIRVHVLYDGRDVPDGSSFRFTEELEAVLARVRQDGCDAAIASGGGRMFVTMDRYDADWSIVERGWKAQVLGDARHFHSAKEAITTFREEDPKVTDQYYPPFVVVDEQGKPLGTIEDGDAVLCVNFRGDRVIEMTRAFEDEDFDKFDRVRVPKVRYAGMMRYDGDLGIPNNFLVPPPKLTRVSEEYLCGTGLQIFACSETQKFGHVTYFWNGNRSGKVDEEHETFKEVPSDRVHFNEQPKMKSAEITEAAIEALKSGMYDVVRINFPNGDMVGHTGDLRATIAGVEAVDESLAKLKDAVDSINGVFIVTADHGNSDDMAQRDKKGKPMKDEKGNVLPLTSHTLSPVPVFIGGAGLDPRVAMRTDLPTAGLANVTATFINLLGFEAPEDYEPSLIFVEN
Chain of Galactokinase (Homo sapiens) (P51570 whole entry, looked up): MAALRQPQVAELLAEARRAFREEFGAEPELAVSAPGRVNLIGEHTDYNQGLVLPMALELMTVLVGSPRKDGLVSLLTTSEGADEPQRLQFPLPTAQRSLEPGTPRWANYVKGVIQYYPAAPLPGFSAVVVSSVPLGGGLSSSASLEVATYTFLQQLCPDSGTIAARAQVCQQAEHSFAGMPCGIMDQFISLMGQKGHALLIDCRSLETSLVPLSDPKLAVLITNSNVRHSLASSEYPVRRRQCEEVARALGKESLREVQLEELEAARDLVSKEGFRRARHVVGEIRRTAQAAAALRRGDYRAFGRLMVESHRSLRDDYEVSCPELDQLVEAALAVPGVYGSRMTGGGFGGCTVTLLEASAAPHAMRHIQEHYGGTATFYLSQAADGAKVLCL
Chain of Ubiquitin carboxyl-terminal hydrolase 1 (Homo sapiens) (O94782 whole entry, looked up): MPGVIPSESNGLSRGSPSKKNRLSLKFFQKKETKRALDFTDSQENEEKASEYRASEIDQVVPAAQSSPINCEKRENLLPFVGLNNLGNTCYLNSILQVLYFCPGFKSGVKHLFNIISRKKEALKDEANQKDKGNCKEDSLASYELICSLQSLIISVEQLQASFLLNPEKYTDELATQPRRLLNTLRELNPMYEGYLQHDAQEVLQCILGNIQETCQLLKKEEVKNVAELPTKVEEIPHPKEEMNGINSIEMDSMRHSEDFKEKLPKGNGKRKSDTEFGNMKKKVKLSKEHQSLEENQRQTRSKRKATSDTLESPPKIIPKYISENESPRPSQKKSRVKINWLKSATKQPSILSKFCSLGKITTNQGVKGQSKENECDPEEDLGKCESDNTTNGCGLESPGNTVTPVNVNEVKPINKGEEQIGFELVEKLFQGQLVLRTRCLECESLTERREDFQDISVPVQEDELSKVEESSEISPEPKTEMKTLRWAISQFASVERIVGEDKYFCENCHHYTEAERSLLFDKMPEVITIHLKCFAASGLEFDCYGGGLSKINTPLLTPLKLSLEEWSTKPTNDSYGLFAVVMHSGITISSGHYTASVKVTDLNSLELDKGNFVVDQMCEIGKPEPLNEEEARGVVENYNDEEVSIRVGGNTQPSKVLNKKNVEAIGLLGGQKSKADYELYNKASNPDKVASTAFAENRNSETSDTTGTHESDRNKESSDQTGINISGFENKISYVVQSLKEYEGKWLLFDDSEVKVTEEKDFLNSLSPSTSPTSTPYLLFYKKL
Chain of DNA dC->dU-editing enzyme APOBEC-3G (Homo sapiens) (Q9HC16 whole entry, looked up): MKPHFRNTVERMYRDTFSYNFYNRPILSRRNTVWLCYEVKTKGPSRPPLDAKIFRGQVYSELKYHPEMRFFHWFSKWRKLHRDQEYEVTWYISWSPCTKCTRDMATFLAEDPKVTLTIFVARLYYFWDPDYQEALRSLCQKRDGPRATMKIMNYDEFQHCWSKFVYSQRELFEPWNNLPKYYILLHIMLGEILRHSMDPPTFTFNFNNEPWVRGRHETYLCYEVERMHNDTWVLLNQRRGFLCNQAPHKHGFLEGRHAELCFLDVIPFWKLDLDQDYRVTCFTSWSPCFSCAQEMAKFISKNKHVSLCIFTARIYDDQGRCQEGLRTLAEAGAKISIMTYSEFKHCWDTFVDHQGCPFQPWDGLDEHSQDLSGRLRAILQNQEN
Chain of Phosphoglycerate kinase, glycosomal (Trypanosoma brucei brucei) (P07378 whole entry, looked up): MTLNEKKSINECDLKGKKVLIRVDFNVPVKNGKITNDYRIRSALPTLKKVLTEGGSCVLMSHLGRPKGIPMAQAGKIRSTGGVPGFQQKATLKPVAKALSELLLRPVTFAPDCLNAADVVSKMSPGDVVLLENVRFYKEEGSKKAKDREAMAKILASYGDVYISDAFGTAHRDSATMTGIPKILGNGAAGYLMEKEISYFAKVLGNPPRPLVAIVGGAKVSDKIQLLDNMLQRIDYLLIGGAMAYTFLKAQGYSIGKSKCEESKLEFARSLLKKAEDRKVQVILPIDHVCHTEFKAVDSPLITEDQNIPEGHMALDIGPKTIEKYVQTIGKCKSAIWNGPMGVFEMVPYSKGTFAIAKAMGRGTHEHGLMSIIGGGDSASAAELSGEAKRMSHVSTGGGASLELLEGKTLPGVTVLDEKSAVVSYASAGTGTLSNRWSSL
Chain of Glucocorticoid receptor (Homo sapiens) (P04150 whole entry, looked up): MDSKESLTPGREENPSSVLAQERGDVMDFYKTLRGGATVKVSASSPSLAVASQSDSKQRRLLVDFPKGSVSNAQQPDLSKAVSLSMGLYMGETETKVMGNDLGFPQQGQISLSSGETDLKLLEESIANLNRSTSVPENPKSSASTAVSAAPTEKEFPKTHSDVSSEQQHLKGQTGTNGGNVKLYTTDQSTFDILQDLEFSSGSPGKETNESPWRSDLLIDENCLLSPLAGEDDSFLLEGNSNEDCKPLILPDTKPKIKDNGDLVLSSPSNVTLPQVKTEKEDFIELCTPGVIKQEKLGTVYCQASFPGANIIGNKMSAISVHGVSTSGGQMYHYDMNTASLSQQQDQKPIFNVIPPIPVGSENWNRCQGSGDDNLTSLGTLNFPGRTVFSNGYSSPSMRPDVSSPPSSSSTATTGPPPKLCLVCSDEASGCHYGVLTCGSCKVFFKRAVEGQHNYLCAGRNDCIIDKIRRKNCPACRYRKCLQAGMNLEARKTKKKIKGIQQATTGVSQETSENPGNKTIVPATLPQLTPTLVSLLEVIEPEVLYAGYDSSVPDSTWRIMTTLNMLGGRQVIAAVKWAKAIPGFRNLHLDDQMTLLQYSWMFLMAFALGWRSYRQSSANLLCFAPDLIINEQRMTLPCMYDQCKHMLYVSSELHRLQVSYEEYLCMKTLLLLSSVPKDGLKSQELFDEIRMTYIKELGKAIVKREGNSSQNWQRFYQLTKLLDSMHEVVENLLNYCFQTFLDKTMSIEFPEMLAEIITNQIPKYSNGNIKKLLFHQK
Chain of Peptidyl-prolyl cis-trans isomerase NIMA-interacting 1 (Homo sapiens) (Q13526 whole entry, looked up): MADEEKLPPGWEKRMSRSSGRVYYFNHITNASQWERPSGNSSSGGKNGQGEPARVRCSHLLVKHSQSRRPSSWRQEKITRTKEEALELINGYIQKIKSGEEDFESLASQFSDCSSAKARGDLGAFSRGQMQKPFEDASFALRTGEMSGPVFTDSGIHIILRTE
Chain of Peroxisome proliferator-activated receptor delta (Homo sapiens) (Q03181 whole entry, looked up): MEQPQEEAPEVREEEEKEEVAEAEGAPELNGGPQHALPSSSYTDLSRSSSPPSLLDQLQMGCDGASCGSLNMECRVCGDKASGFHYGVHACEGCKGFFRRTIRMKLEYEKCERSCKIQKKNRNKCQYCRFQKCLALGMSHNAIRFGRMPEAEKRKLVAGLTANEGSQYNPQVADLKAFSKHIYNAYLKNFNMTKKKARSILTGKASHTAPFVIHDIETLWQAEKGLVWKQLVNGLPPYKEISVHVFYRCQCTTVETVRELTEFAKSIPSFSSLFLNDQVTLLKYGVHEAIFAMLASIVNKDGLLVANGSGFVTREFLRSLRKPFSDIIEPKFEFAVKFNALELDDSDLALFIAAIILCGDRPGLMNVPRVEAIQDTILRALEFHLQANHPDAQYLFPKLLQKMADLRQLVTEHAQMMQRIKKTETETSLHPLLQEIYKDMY
Chain of Peroxisome proliferator-activated receptor gamma (Homo sapiens) (P37231 whole entry, looked up): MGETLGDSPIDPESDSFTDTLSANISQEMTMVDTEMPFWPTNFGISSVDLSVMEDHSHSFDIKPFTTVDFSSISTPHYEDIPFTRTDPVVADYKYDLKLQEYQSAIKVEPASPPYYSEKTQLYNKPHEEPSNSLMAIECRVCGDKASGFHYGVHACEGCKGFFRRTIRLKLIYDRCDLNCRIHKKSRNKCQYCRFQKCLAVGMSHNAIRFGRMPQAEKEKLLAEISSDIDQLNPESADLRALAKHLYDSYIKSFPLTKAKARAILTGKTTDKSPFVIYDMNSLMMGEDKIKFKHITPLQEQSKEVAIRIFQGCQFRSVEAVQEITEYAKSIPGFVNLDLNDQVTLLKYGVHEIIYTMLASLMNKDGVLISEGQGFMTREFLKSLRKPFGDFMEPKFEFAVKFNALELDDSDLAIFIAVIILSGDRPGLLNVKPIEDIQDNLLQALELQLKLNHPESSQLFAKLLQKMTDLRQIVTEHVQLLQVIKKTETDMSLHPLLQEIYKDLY

As to `CC(CN1c2ccccc2Sc2ccccc21)N(C)C` (stereo not drawn), the compound was classed as inactive in assay [1], in [2], in assay [3], in assay [4] and in assay [5]. Besides, the Potency entry in assay [6] is “inactive”. The Potency in assay [7] was 17.8 µM (active).

As for `NC(N)=NCCC[C@H](N)C(=O)O`, the compound was called inactive in [1], in assay [2], in assay [3], in [4], in assay [5] and in [9]. The Potency entry in assay [6], in assay [8] and in [7] was “inactive” throughout.

In the case of `Nc1cc(=O)[nH]c(N)n1`, the result in assay [1], in assay [2], in assay [3], in assay [4], in [5] and in [9] was inactive. In addition, the Potency result in assay [6], in assay [8] and in assay [7] was “inactive” each time.

Take `N=c1c[n+](N2CCOCC2)[n-]o1`: the compound was called inactive in assay [1], in [2], in assay [3], in assay [4] and in assay [5]. The Potency entry in assay [6], in [8] and in assay [7] was “inactive” throughout.

On to `CCCCCCCCCCCCCCCC(=O)NCCO`, for which the outcome in [1], in [2], in [3], in assay [4], in assay [5] and in [9] was inactive. The Potency entry in [6], in [8] and in assay [7] was “inactive” throughout.

Turning to `CC(C(O)c1ccc(O)cc1)N1CCC(Cc2ccccc2)CC1` (stereo not drawn), the result in [1], in [2], in assay [3], in [4] and in assay [5] was inactive. Further, in assay [6], the Potency entry is “inactive”.

Turning to `C[C@](N)(Cc1ccc(O)cc1)C(=O)O`, the compound was classed as inactive in assay [1], in assay [2], in assay [3], in assay [4] and in assay [5]. The Potency result in [6], in assay [8] and in [7] was “inactive” throughout.

Consider `CCN(CC)CCOC(=O)C1(C2CCCCC2)CCCCC1`, for which the outcome in assay [1], in assay [2], in [3], in [4] and in [5] was inactive. For the same compound, the Potency result in assay [6] was “inactive”.

`NC1CCN(c2cccc(Cl)n2)CC1`: the compound was called inactive in [1], in [2], in assay [3], in [4], in assay [5] and in assay [9]. In addition, the Potency result in assay [6], in [8] and in assay [7] was “inactive” throughout.

As for `CC(=O)OCC(=O)[C@@]1(O)CC[C@H]2[C@@H]3CCC4=CC(=O)CC[C@]4(C)[C@H]3C(=O)C[C@@]21C`, the compound was called inactive in assay [1], in assay [2], in [3], in assay [4] and in [5]. Also, the Potency result in assay [6], in assay [8] and in assay [7] was “inactive” each time.

For `CC1=C(/C=C/C(C)=C/C=C/C(C)=C/C(=O)O)C(C)(C)CCC1`, the compound was classed as inactive in [1], in assay [2], in assay [3], in [4], in assay [5] and in [9]. The compound was called inactive in assay [11], in assay [13] and in assay [14]. Further, in [6], the Potency is 79.4 µM (active). In addition, the Potency entry in assay [8] and in [7] was “inactive” in each case. The activation in assay [10] was 3.3% (inactive) and -6.04% (inactive). For the same compound, the max response in assay [12] is 53.7% and 67%.
